# Source: PubChem BioAssay
# Some of the results follow. Activity calls are given as the source filed them. Rule as the data show it, unless noted: active = activity above about 50%; inactive = the rest.
# Columns and labels:
# PEG-3 [1] = biological target: PEG-3 (UniProt Q6IN02); assay: Peg3 promoter luciferase inhibitors, potency, dose response, cell-based, HeLa, CREF/GAPDH counter-screen panel (AID 624167); details: HeLa PEG-Prom luciferase reporter, overnight, CREF/GAPDH counter-screens; run 1, dose range 1, at 100 µM (top of the series)
# PEG-3 [2] = biological target: PEG-3 (UniProt Q6IN02); assay: as above; details: HeLa PEG-Prom luciferase reporter, overnight, CREF/GAPDH counter-screens; run 2, dose range 1, at 100 µM (top of the series)
# [3] = Peg3 promoter reporter inhibitors, retest, confirmation, cell-based, HeLa, luciferase reporter, single concentration (AID 602417;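 active = at 20 µM dose, 40% or more inhibition averaged across four replicates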); details: HeLa PEG-Prom luciferase reporter, luminescence, overnight; at 20 µM; stronger effect = higher value
# [4] = inhibition of Brca1/Bard1 split-luciferase complementation, confirmation, counter-screen for Mdm2/MdmX interaction inhibitor project, luminescence, single concentration (AID 504668; call rule not given here); details: Brca1/Bard1 bimolecular luciferase complementation counterscreen, at 8 µM, stronger effect = higher value
# [5] = biological target: Tumor necrosis factor receptor superfamily member 10B (Homo sapiens) (UniProt O14763); assay: caspase-8 TRAIL sensitization, hit retest, confirmation, cell-based, NB7+caspase-8, with/without TRAIL, luminescence panel (AID 651596); details: NB7 neuroblastoma + caspase-8, TRAIL sensitization, luminescence viability, with TRAIL, mean of runs, at 10 µM, stronger effect = higher value
# [6] = as above; details: NB7 neuroblastoma + caspase-8, without TRAIL, luminescence viability, without TRAIL, mean of runs, at 10 µM
# [7] = inhibitors of PAF-induced NF-kB signaling, retest, confirmation, cell-based, GFP fluorescence, single concentration (AID 602472; in the data active = inhibition above about 40%;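 also: stimulus PAF is a Pseudomonas aeruginosa filtrate and not platelet activating factor; plate controls were DMSO wells with stimulus for no effect and unstimulated DMSO wells for full effect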); details: KKLEB CF airway cells, overnight, at 5 µM, stronger effect = higher value
# [8] = biological target: Carboxy-terminal domain RNA polymerase II polypeptide A small phosphatase 1 (Homo sapiens) (UniProt Q9GZU7); assay: Scp-1 binding by thermal shift, confirmation, orthogonal assay for Scp-1 inhibitor project, biophysical, differential scanning fluorimetry (AID 540329;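 active = substances whose mean melting-temperature shift, as a percentage of the reference inhibitor's shift, reaches about 5.3%, limit read from the data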;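 also: 0% = Tm of DMSO wells and 100% = Tm with sodium orthovanadate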); details: Recombinant SCP1, Sypro Orange thermal shift Tm; at 40 µM; stronger effect = higher value
# [9] = biological target: Tumor necrosis factor receptor superfamily member 10B (Homo sapiens) (UniProt O14763); assay: TRAIL sensitizers in caspase-8 expressing neuroblastoma cells, dose response, NB7 cells plus caspase-8, luminescence, panel (AID 652002); details: NB7 neuroblastoma +caspase-8, TRAIL sensitization, luminescence viability, NB7+Caspase-8, with TRAIL, run 1; at 12.5 µM (top of the series)
# [10] = biological target: Tumor necrosis factor receptor superfamily member 10B (Homo sapiens) (UniProt O14763); assay: as above; details: NB7 neuroblastoma +caspase-8, TRAIL sensitization, luminescence viability, NB7+Caspase-8, with TRAIL, run 2; at 12.5 µM (top of the series)
# [11] = as above; details: NB7 neuroblastoma +caspase-8, no TRAIL, compound-alone cytotoxicity counter-screen, luminescence viability, NB7+Caspase-8, run 1; at 12.5 µM (top of the series)
# [12] = as above; details: NB7 neuroblastoma +caspase-8, no TRAIL, compound-alone cytotoxicity counter-screen, luminescence viability, NB7+Caspase-8, run 2; at 12.5 µM (top of the series)
# Rat fibroblasts (CREF) [13] = assay: Peg3 promoter luciferase inhibitors, potency, dose response, cell-based, HeLa, CREF/GAPDH counter-screen panel (AID 624167); details: CREF/GAPDH counter-screens; run 1, dose range 1, at 100 µM (top of the series)
# Rat fibroblasts (CREF) [14] = assay: as above; details: CREF/GAPDH counter-screens; run 2, dose range 1, at 100 µM (top of the series)
# Chain of PEG-3 (Q6IN02 whole entry, looked up): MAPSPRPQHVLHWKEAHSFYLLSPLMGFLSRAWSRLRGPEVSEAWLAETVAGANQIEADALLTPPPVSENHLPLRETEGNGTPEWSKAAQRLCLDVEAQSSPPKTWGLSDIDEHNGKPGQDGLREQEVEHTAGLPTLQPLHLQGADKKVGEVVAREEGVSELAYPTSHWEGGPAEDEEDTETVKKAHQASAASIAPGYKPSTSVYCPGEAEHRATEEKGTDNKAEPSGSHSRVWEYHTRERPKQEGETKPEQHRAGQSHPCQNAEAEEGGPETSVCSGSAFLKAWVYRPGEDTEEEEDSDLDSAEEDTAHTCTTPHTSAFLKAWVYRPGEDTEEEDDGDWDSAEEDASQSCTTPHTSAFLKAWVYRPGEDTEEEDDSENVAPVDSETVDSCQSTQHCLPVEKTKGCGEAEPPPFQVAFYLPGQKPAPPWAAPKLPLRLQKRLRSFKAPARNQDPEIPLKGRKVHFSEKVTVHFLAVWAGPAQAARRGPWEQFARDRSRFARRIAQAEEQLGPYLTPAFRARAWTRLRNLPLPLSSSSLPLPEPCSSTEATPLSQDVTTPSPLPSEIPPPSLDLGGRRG
# Chain of Tumor necrosis factor receptor superfamily member 10B (Homo sapiens) (O14763 whole entry, looked up): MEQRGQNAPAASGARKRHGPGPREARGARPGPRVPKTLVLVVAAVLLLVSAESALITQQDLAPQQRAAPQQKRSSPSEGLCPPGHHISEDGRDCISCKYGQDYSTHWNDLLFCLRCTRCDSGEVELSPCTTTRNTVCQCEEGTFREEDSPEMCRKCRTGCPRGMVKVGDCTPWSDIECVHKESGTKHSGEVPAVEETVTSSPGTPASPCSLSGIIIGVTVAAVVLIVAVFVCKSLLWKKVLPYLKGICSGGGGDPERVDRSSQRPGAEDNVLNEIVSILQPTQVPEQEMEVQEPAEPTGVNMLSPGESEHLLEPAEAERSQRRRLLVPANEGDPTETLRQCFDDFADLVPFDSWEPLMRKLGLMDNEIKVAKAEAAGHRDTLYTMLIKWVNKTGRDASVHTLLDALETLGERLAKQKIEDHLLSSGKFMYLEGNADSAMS
# Chain of Carboxy-terminal domain RNA polymerase II polypeptide A small phosphatase 1 (Homo sapiens) (Q9GZU7 76-261 limits assumed): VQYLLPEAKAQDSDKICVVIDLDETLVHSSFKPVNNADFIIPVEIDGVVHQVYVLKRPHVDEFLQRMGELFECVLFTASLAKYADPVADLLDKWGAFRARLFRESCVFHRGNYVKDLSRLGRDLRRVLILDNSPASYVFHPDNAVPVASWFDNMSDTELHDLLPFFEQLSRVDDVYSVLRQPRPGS
smiles,measurement,setting,value
O=C1NC(=O)N(Cc2ccccc2)C(=O)/C1=C\C=C\c1ccco1,inhibition,PEG-3 [1],94.5%
same,inhibition,PEG-3 [2],98.5%
COc1ccc(CNCCc2c(C)[nH]c3ccc(OC(F)(F)F)cc23)c(OC)c1,inhibition,PEG-3 [1],102%
same,inhibition,PEG-3 [2],101%
CNCC(O)c1cc(OCc2ccccc2)c(OCc2ccccc2)cc1F (centres undefined),inhibition,PEG-3 [1],102%
same,inhibition,PEG-3 [2],102%
CC1(C)Cc2c(C#N)c(N3CCNCC3)nc(-c3ccco3)c2CS1,inhibition,[3],68.9% (active)
same,inhibition,PEG-3 [1],101%
same,inhibition,PEG-3 [2],101%
Cc1ccc(-c2cc(-c3ccc(C)cc3)[n+](-c3ccccc3)c(-c3ccc(C)cc3)c2)cc1,inhibition,PEG-3 [1],101%
same,inhibition,PEG-3 [2],102%
CCOc1cccc(CNCCc2c(C)[nH]c3ccc(OC(F)(F)F)cc23)c1O,inhibition,[4],29.9% (active)
O=C1NC(=S)N(c2ccccc2F)C(=O)/C1=C\c1cccs1,inhibition,PEG-3 [1],102%
same,inhibition,PEG-3 [2],99%
COc1ccc(-n2c(/C=C/c3ccc(O)c(OC)c3)nc3ccccc3c2=O)cc1,inhibition,PEG-3 [1],101%
same,inhibition,PEG-3 [2],92.7%
Brc1ccc(-[n+]2c(-c3ccccc3)cc(-c3ccccc3)cc2-c2ccccc2)cc1,inhibition,[4],24.1% (active)
same,activity,[5],73%
same,activity,[6],63%
COc1ccc(C(c2nnnn2-c2c(C)cccc2C)N2CCC(n3c(=O)[nH]c4ccccc43)CC2)cc1 (centres undefined),inhibition,PEG-3 [1],63.7%
same,inhibition,PEG-3 [2],63.1%
Cc1cccc(C)c1-n1nnnc1C(c1ccccc1OC(F)(F)F)N1CCC(n2c(=O)[nH]c3ccccc32)CC1 (centres undefined),inhibition,PEG-3 [1],49.4%
same,inhibition,PEG-3 [2],42%
CC1=CC(O)C(O)C2(C)C1CC1OC(=O)C(O)C3C(C)C(O)C4(O)OCC13C42 (centres undefined),inhibition,PEG-3 [1],95.8%
same,inhibition,PEG-3 [2],93.3%
NC(N)=N/N=C/c1ccc(N(c2ccccc2)c2ccccc2)cc1,inhibition,[4],29.9% (active)
same,activity,[5],75.5%
same,activity,[6],97.2%
CCN(CC)C(=O)Cn1cc(/C=C2\C(=O)NC(=O)N(c3ccccc3F)C2=O)c2ccccc21,inhibition,PEG-3 [1],102%
same,inhibition,PEG-3 [2],98.9%
Cc1[nH]c2ccc(OC(F)(F)F)cc2c1CCNCc1cccc([N+](=O)[O-])c1,inhibition,PEG-3 [1],101%
same,inhibition,PEG-3 [2],101%
CCCCn1nnnc1C(CCSC)N1CCC(n2c(=O)[nH]c3ccccc32)CC1 (centres undefined),inhibition,PEG-3 [1],72.5%
same,inhibition,PEG-3 [2],71.8%
O=C1NC(=S)NC(=O)C1=Cc1cccn1-c1ccc(O)cc1,inhibition,PEG-3 [1],100%
same,inhibition,PEG-3 [2],101%
CC[n+]1c(-c2ccccc2)c2cc(N)ccc2c2ccc(N)cc21,inhibition,PEG-3 [1],102%
same,inhibition,PEG-3 [2],102%
COc1ccc(-n2nnnc2C(c2cccc3ccccc23)N2CCC(n3c(=O)[nH]c4ccccc43)CC2)cc1 (centres undefined),inhibition,[7],14.7% (inactive)
COc1ccccc1N=C1SCCCN1C,thermal shift relative to vanadate control,[8],-0.51% (inactive)
Cn1cccc1/C=C1/C(=O)NC(=S)N(Cc2ccc(F)cc2)C1=O,inhibition,PEG-3 [1],101%
same,inhibition,PEG-3 [2],100%
O=c1[nH]c(=O)n(CCc2ccc(F)cc2)c(O)c1/C=N/N1CCCCC1,thermal shift relative to vanadate control,[8],-3.71% (inactive)
CCOC(=O)c1cccc(-[n+]2c(-c3ccccc3)cc(-c3ccccc3)cc2-c2ccccc2)c1,inhibition,[4],33.2% (active)
same,activity,[5],49.7%
same,activity,[6],44%
same,"activity, % sensitization",[9],6.7%
same,"activity, % sensitization",[10],9.91%
same,"activity, % sensitization",[11],9.79%
same,"activity, % sensitization",[12],5.11%
O=C(CSC1c2ccccc2-c2ccccc21)N/N=C/c1ccccc1O,inhibition,[4],27.7% (active)
same,inhibition,PEG-3 [1],79.8%
same,inhibition,PEG-3 [2],66.1%
same,inhibition,Rat fibroblasts (CREF) [13],64.9%
same,inhibition,Rat fibroblasts (CREF) [14],74.1%
C[C@]12CC[C@H](O)C[C@H]1CC[C@@H]1[C@@H]2C[C@@H](O)[C@]2(C)[C@@H](C3=CC(=O)OC3)CC[C@]12O,inhibition,[4],34% (active)
same,activity,[5],86.5%
same,activity,[6],85.4%
Cc1c(C(=O)N2CCC3(CC2)OCCO3)sc2ncnc(N3CCN(c4ccccn4)CC3)c12,inhibition,PEG-3 [1],97.5%
same,inhibition,PEG-3 [2],102%
O=C1NC(=O)N(Cc2ccc(F)cc2)C(=O)/C1=C\C=C\c1ccco1,inhibition,PEG-3 [1],98.2%
same,inhibition,PEG-3 [2],99.4%
O=C1NC(=O)N(Cc2ccco2)C(=O)/C1=C/C=C/c1ccco1,inhibition,PEG-3 [1],102%
same,inhibition,PEG-3 [2],102%
CC1CCC(C(C)C)C(OC(=O)Cn2c(COc3ccccc3)[n+](C)c3ccccc32)C1 (centres undefined),activity,[5],66.9%
same,activity,[6],57.7%
CCOC(=O)[C@]12Cc3c(cc(OC)c(OC)c3OC)[C@H]1N(C1CCCCC1)C(=O)c1ccccc12,activity,[5],95.8%
same,activity,[6],98%
C=CCn1c(O)c(C(C)=NCc2cc(OC)cc(OC)c2)c(=O)[nH]c1=O,activity,[5],79.5%
same,activity,[6],84.8%
NC(=O)c1cn(C2OC(CO)C(O)C2O)c2ncnc(N)c12 (centres undefined),activity,[5],56.3%
same,activity,[6],81.3%
COc1ccc(CC2NCC(O)C2OC(C)=O)cc1 (centres undefined),activity,[5],90.1%
same,activity,[6],93.8%
